According to PubChem BioAssay AID1159580 (chemical genetic matrix, 2015):
In all, about 5,500 compounds went through this assay and about 2,000 (36%) were called active. Roughly 18% stayed inconclusive and do not appear here. Rule as the data show it: active = normalized growth mostly below about 0.91 (no sharp cut-off); inconclusive = no clear call, values can overlap the other calls; inactive = mostly above about 0.92. This is one part of the list.

Experiment: chemical genetic growth profiling, strain panel (AID 1159580);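 also: tested at 20 µM; growth read once vehicle control cultures reached saturation at 30 °C; 1 = growth at the plate median or of vehicle wells; lower values mean less growth of the strain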
Conditions: S. cerevisiae deletion strains, growth OD

Measured: normalized growth

C=C1C2=CC(=O)O[C@@H](c3ccoc3)[C@]2(C)CCC1[C@@]1(C)C=CC(=O)C(C)(C)[C@@H]1CC(=O)OC (stereo partly drawn)
inactive: locus YAL021C, strain ccr4, hits give low values 1.04 | locus YAL026C, strain drs2, hits give low values 0.996 | locus YAL030W, strain snc1, hits give low values 0.998 | locus YBL061C, strain skt5, hits give low values 0.999 | locus YBR009C, strain hhf1, hits give low values 1.02 | locus YBR021W, strain FUR4, hits give low values 0.989 | locus YBR023C, strain chs3, hits give low values 1.01 | locus YBR171W, strain sec66, hits give low values 0.983 | locus YBR229C, strain ROT2, hits give low values 1 | locus YBR231C, strain swc5, hits give low values 0.982 | locus YBR279W, strain paf1, hits give low values 1 | locus YCL011C, strain gbp2, hits give low values 1.01 | locus YCL016C, strain dcc1, hits give low values 1.04 | locus YCL029C, strain bik1, hits give low values 0.983 | locus YCL061C, strain MRC1, hits give low values 1.01 | locus YCL069W, strain vba3, hits give low values 0.984 | locus YCR088W, strain abp1, hits give low values 0.982 | locus YDL005C, strain med2, hits give low values 0.996 | locus YDL035C, strain GPR1, hits give low values 0.991 | locus YDL040C, strain nat1, hits give low values 0.999 | locus YDL074C, strain BRE1, hits give low values 1.02 | locus YDL101C, strain DUN1, hits give low values 1.01 | locus YDL185W, strain tfp1, hits give low values 0.988 | locus YDL192W, strain arf1, hits give low values 0.999 | locus YDR001C, strain nth1, hits give low values 0.994 | locus YDR069C, strain doa4, hits give low values 0.991 | locus YDR101C, strain arx1, hits give low values 0.958 | locus YDR137W, strain rgp1, hits give low values 0.999 | locus YDR150W, strain NUM1, hits give low values 1.01 | locus YDR159W, strain sac3, hits give low values 0.953 | locus YDR162C, strain NBP2, hits give low values 1 | locus YDR195W, strain ref2 0.95 | locus YDR297W, strain sur2, hits give low values 0.988 | locus YDR318W, strain mcm21, hits give low values 1.01 | locus YDR334W, strain swr1, hits give low values 0.982 | locus YDR335W, strain msn5, hits give low values 0.997 | locus YDR388W, hits give low values 1 | locus YDR392W, strain spt3, hits give low values 1.03 | locus YDR502C, strain sam2, hits give low values 0.988 | locus YEL003W, strain gim4, hits give low values 0.994 | locus YEL037C, strain rad23, hits give low values 1 | locus YEL061C, strain CIN8 (second series), hits give low values 0.978 | locus YER015W, strain faa2, hits give low values 1.01 | locus YER016W, strain bim1, hits give low values 0.985 | locus YER110C, hits give low values 0.997 | locus YER111C, strain swi4, hits give low values 0.986 | locus YER155C, strain BEM2 (second series), hits give low values 1.02 | locus YER155C, strain BEM2, hits give low values 0.982 | locus YER167W, strain BCK2, hits give low values 1 | locus YFR010W, strain ubp6, hits give low values 0.972 | locus YGL078C, strain dbp3, hits give low values 0.999 | locus YGL086W, strain mad1, hits give low values 0.999 | locus YGL167C, strain pmr1, hits give low values 1.01 | locus YGL173C, strain kem1, hits give low values 0.99 | locus YGL227W, strain vid30, hits give low values 0.992 | locus YGL240W, strain doc1, hits give low values 0.994 | locus YGL248W, strain PDE1, hits give low values 1.01 | locus YGL253W, strain hxk2, hits give low values 0.937 | locus YGR078C, strain PAC10, hits give low values 1.01 | locus YGR135W, strain pre9, hits give low values 1.01 | locus YGR252W, strain gcn5, hits give low values 0.976 | locus YHR013C, strain ard1, hits give low values 1.01 | locus YHR027C, strain rpn1, hits give low values 0.976 | locus YHR079C, strain IRE1 (second series), hits give low values 0.985 | locus YHR094C, strain hxt1, hits give low values 0.996 | locus YHR129C, strain ARP1, hits give low values 1.01 | locus YHR142W, strain chs7, hits give low values 1.01 | locus YHR200W, strain rpn10, hits give low values 1 | locus YIL066C, strain RNR3, hits give low values 1.01 | locus YIL073C, strain SPO22, hits give low values 1.02 | locus YIL125W, strain kgd1, hits give low values 0.995 | locus YIR030C, strain dcg1, hits give low values 1 | locus YJL092W, strain hpr5, hits give low values 0.984 | locus YJL095W, strain BCK1 (second series), hits give low values 0.986 | locus YJL095W, strain BCK1, hits give low values 1.02 | locus YJL115W, strain asf1, hits give low values 0.999 | locus YJL129C, strain trk1, hits give low values 0.99 | locus YJL134W, strain LCB3, hits give low values 0.997 | locus YJL154C, strain vps35, hits give low values 0.995 | locus YJL164C, strain tpk1, hits give low values 1.02 | locus YJL166W, strain qcr8, hits give low values 0.996 | locus YJL168C, strain set2, hits give low values 1 | locus YJL187C, strain SWE1 (second series), hits give low values 1.01 | locus YJL187C, strain SWE1, hits give low values 0.99 | locus YJR075W, strain HOC1, hits give low values 0.993 | locus YKL009W, strain mrt4, hits give low values 0.976 | locus YKL068W, hits give low values 0.997 | locus YKL085W, strain MDH1 (second series), hits give low values 0.992 | locus YKL085W, strain MDH1, hits give low values 0.992 | locus YKL160W, strain elf1, hits give low values 1.06 | locus YKR001C, strain vps1, hits give low values 0.998 | locus YKR026C, strain gcn3, hits give low values 0.976 | locus YKR091W, strain srl3, hits give low values 0.994 | locus YLL001W, strain dnm1, hits give low values 0.99 | locus YLL026W, hits give low values 0.989 | locus YLL041C, strain sdh2, hits give low values 0.987 | locus YLR027C, strain aat2, hits give low values 0.978 | locus YLR039C, strain RIC1, hits give low values 1.05 | locus YLR058C, strain SHM2, hits give low values 1.01 | locus YLR102C, strain apc9, hits give low values 1 | locus YLR221C, strain rsa3, hits give low values 0.987 | locus YLR258W, strain gsy2, hits give low values 1.02 | locus YLR262C, strain YPT6 (second series), hits give low values 0.997 | locus YLR262C, strain YPT6, hits give low values 1.08 | locus YLR268W, strain sec22, hits give low values 0.996 | locus YLR320W, strain mms22, hits give low values 1.01 | locus YLR342W, strain FKS1 (second series), hits give low values 1.01 | locus YLR342W, strain FKS1, hits give low values 0.995 | locus YLR357W, strain rsc2, hits give low values 1.03 | locus YLR370C, strain arc18, hits give low values 0.97 | locus YLR371W, strain rom2, hits give low values 0.998 | locus YLR384C, strain iki3, hits give low values 1 | locus YLR418C, strain cdc73, hits give low values 1.01 | locus YML016C, strain PPZ1, hits give low values 0.998 | locus YML032C, strain rad52, hits give low values 0.984 | locus YML120C, strain ndi1, hits give low values 1.02 | locus YML124C, strain tub3, hits give low values 0.997 | locus YMR058W, strain fet3, hits give low values 1 | locus YMR078C, strain ctf18, hits give low values 1 | locus YMR125W, strain sto1, hits give low values 1 | locus YMR129W, hits give low values 0.991 | locus YMR205C, strain PFK2, hits give low values 1.07 | locus YMR223W, strain ubp8, hits give low values 0.989 | locus YMR231W, strain pep5, hits give low values 0.973 | locus YMR307W, strain GAS1, hits give low values 1.03 | locus YNL067W, strain RPL9B, hits give low values 1 | locus YNL071W, strain lat1, hits give low values 0.996 | locus YNL209W, strain ssb2, hits give low values 1.03 | locus YNL233W, strain BNI4, hits give low values 1.01 | locus YNL248C, strain rpa49, hits give low values 0.966 | locus YNL250W, strain rad50, hits give low values 0.997 | locus YNL271C, strain bni1, hits give low values 0.995 | locus YNL298W, strain CLA4, hits give low values 0.988 | locus YNL307C, strain MCK1, hits give low values 1 | locus YNL322C, strain KRE1 (second series), hits give low values 0.995 | locus YNL322C, strain KRE1, hits give low values 0.995 | locus YNR049C, strain mso1, hits give low values 0.99 | locus YNR052C, strain pop2, hits give low values 1.01 | locus YOL012C, strain htz1 1.06 | locus YOL147C, strain pex11, hits give low values 0.996 | locus YOR001W, strain rrp6, hits give low values 0.947 | locus YOR061W, strain CKA2, hits give low values 0.994 | locus YOR069W, strain VPS5, hits give low values 1 | locus YOR070C, strain gyp1, hits give low values 1 | locus YOR080W, strain dia2, hits give low values 0.983 | locus YOR083W, strain WHI5, hits give low values 1.06 | locus YOR106W, strain vam3, hits give low values 1.03 | locus YOR136W, strain idh2, hits give low values 0.993 | locus YOR144C, strain elg1, hits give low values 0.995 | locus YOR184W, strain ser1, hits give low values 0.992 | locus YOR265W, strain rbl2, hits give low values 0.984 | locus YOR270C, strain vph1, hits give low values 0.991 | locus YOR290C, strain snf2, hits give low values 1.06 | locus YOR316C, strain cot1, hits give low values 0.95 | locus YPL051W, strain arl3, hits give low values 0.985 | locus YPL078C, strain atp4, hits give low values 1.05 | locus YPL106C, strain sse1, hits give low values 1.08 | locus YPL240C, strain hsp82, hits give low values 0.992 | locus YPR119W, strain clb2, hits give low values 1 | locus YPR141C, strain kar3, hits give low values 0.999 | locus YPR163C, strain tif3, hits give low values 0.991 | locus YPR167C, strain met16, hits give low values 0.992 | strain wtn01, hits give low values 0.978
